DAX1 inh-1 – DAX1 (NR0B1) inhibitors, primary screen, cell-based, HEK293, Gal4-DAX1, luciferase luminescence; 340,000 compounds, 0.99% hits; HEK293 Gal4-DAX1 luciferase reporter; Nuclear receptor subfamily 0 group B member 1 (Homo sapiens), P51843; inhibition, % at 6.75 µM;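 active = inhibition above the mean over all tested compounds plus 3 SD, cut at about 4.2% in these data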;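 note: inhibition shows as a rise in luminescence from relieved DAX1 repression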
Target sequence (P51843 207-470 limits assumed): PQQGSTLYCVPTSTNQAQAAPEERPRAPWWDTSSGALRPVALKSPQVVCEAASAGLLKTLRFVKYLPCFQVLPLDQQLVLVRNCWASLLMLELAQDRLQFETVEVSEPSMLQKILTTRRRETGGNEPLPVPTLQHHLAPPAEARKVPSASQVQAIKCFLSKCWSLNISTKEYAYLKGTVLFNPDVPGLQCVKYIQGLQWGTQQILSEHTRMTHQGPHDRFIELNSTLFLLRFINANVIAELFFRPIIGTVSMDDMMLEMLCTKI
hgDAF12 agonist – H. glycines DAF-12 receptor agonists, primary screen, cell-based, luminescence, HEK293, GAL4 fusion, UAS-luciferase; Nuclear hormone receptor DAF-12 (Heterodera glycines), GAL4 fusion; HEK293 GAL4-hgDAF12 UAS-luciferase reporter, agonist luminescence; normalized to butyrate control; 370,000 compounds, 1.8% hits; activation, % at 6.8 µM;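 active = activation above a cutoff set at the mean of all screened compounds plus 3 SD, cut at about 10% in these data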
hcDAF12 agonist – H. contortus DAF-12 nuclear receptor activators, primary screen, cell-based, luminescence, HEK293, lit1-tk-luc reporter; HEK293 hcDAF-12 lit1-tk-luc reporter; 0% DMSO, 100% Δ7-dafachronic acid; activation, % at 6.8 µM; 370,000 compounds, 1.4% hits;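 active = activation above the mean of all tested compounds plus 3 SD, cut at about 5.5% in these data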
DAX1 inh-2 – DAX1 (NR0B1) inhibitors on StAR promoter, primary screen, cell-based, luminescence, SF-1 (NR5A1), full-length DAX-1; HEK293T StAR-luciferase reporter, SF-1/DAX-1 repression relief; inhibition, % at 6.8 µM; 370,000 compounds, 1.1% hits;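 active = inhibition above the mean over all tested compounds plus 3 SD, cut at about 3.6% in these data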;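 note: higher inhibition means more luminescence from relief of DAX-1 repression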
ssDAF-12 act – S. stercoralis DAF-12 nuclear receptor activators, primary screen, cell-based, luminescence, HEK293, GRIP1 co-expression, lit1-tk-luc; Nuclear hormone receptor DAF-12 (Strongyloides stercoralis); activation, % at 6.8 µM; HEK293 ssDAF-12/GRIP1 lit1-tk-luc reporter; % of 3 µM dafachronic acid response; 370,000 compounds, 1% hits;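 active = activation above the mean over all tested compounds plus 3 SD, cut at about 0.9% in these data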
Each line names hits and unclear results; the compound was inactive in the other large screens. Compounds with a hit are over-represented: about 4.1% of the library has one in this group of screens.

COC(=O)c1ccc(CC(=O)c2nc3ccccc3s2)cc1	ssDAF-12 act 1.0
CCN(CC)S(=O)(=O)c1ccc(N2CCCCC2)c(NC(=O)/C(C#N)=C/c2ccc(OC)cc2)c1	hcDAF12 agonist 6.3
COc1ccc(N=C2SCC(c3ccccc3)=NN2C)cc1	DAX1 inh-1 4.3
O=C(NC(=S)NC1CCCC1)c1ccccc1	hgDAF12 agonist 13, DAX1 inh-2 3.9
CC(C)(C)NC(=O)c1cc(-c2ccc3c(c2)OCO3)nc2ccccc12	hcDAF12 agonist 5.9
CC(C)CN1CCN(CC#Cc2ccccc2)CC1CCO (stereo not given)	none
O=C(CSc1nnc(SCc2cccc3ccccc23)s1)Nc1ccccc1-c1ccccc1	none (no result: DAX1 inh-1)
O=C(Nc1cccc(Cl)c1)c1cnccn1	none
COc1ccc(C(=O)N/N=C/c2c[nH]c3ccccc23)cc1	none
CCOC(=O)c1c(NC(=S)NCc2ccccc2)sc2c1CCN(C(=O)OCC)C2	DAX1 inh-1 6.0
CC(C)(C)CSc1nnc(-c2cccnc2)n1Cc1ccccc1	none (no result: DAX1 inh-1)
C[C@@H]1ON(C)[C@H]2C[C@H]3c4cc(N5CCN(C)CC5)ccc4CCN3C[C@@H]12	none (no result: DAX1 inh-1)
O=[N+]([O-])c1ccc2nc(C(O)C(O)c3nc4ccc([N+](=O)[O-])cc4[nH]3)[nH]c2c1 (stereo not given)	ssDAF-12 act 1.0
O=C(Cn1ccc([N+](=O)[O-])n1)N1CCCCC1	DAX1 inh-1 5.5
CCCn1c(=N)n(CC(=O)c2cccs2)c2ccccc21	none
O=C(Nc1ccc(F)cc1)OCc1cn(Cc2ccccc2C(F)(F)F)nn1	none (no result: DAX1 inh-1)
COc1ccc(S[C@]2(C(=O)N3CCCC3)CC(=O)N(C(=O)c3ccccc3)[C@@H]2c2ccc(OC)cc2)cc1	none (no result: DAX1 inh-1)
COC(=O)C1=C(C)N(Cc2cccc(C(F)(F)F)c2)C(=NCc2cccc(C(F)(F)F)c2)NC1c1ccc(Cl)cc1 (stereo not given)	none (no result: DAX1 inh-1)
Cn1c(-c2ccccc2)cnc1SCC(=O)N1CCCc2ccccc21	none
CCc1ccc(C(=O)NNC(=O)CC2OC(=O)c3ccccc32)cc1 (stereo not given)	ssDAF-12 act 1.0
COc1ccc(-c2nnc(-c3ccccc3O)o2)cc1	hgDAF12 agonist 12
CCCCOC(=O)c1ccc(NC(=O)c2ccoc2C)cc1	hgDAF12 agonist 12
Cc1cc(C(=O)COC(=O)C23CC4CC(CC(O)(C4)C2)C3)c(C)n1C	DAX1 inh-1 4.5, hgDAF12 agonist 11
COC(=O)CNC(=O)c1ccccc1	none
CCCN(CC1CC1)C(=O)CN1C(=O)C2CCCCN2C(=O)c2ccccc21 (stereo not given)	none (no result: DAX1 inh-1)
O=C(Nc1cccnc1)Nc1cccc([N+](=O)[O-])c1	hcDAF12 agonist 6.5
Clc1ccc(-c2cn(-c3nc4ccccc4s3)nn2)cc1	hcDAF12 agonist 5.7 (no result: DAX1 inh-1)
O=C(CCc1nc2ccccc2s1)NCc1ccccc1F	none
N#CC1CCN(C(=O)c2ccc3c(Cl)c4c(nc3c2)CCCC4)CC1	DAX1 inh-2 4.4
O=C(NC1CCCc2ccccc21)C1CCN(c2c3c(nc4ncnn24)CCC3)CC1 (stereo not given)	ssDAF-12 act 1.1
O=S1(=O)c2ccc(N3CCC[C@@H]3CO)cc2O[C@H]2CCN1C2	none (no result: DAX1 inh-1)
Cc1oc2c(C)c(O)ccc2c(=O)c1-c1nncn1-c1ccccc1	DAX1 inh-1 7.1
Cc1ccc(C(=O)Nc2ncc([N+](=O)[O-])s2)cc1	none
S=C(c1ccc(-c2ccccc2Cl)o1)N1CCCCC1	hgDAF12 agonist 12
Cc1noc(C)c1S(=O)(=O)N1CCCc2nc(-c3ccccc3)ccc21	none (no result: DAX1 inh-1)
CSc1nc2ccc(NC(=O)c3cc4ccccc4o3)cc2s1	hgDAF12 agonist 12.0
COc1cccc(NC(=O)COC(=O)c2sccc2C)c1	DAX1 inh-1 6.2, hgDAF12 agonist 13.1, hcDAF12 agonist 6.4, DAX1 inh-2 3.7
CC(C)C1Cc2c(sc(NC(=S)NC(=O)c3ccccc3)c2C#N)CO1 (stereo not given)	none
Cc1[nH]c2ccccc2c1/C=N/NC(=O)c1ccc(N)cc1	none
O=C(/C=C/c1cccs1)Nc1ccc(N2CCOCC2)c(S(=O)(=O)Nc2cc(Cl)ccc2Cl)c1	hcDAF12 agonist 5.7
O=C(Nc1ccc(NC(=O)c2cccs2)cc1)c1cccs1	none
O=c1cc(-c2ccccc2F)oc2ccccc12	hgDAF12 agonist 11.1
Nc1ccc(S(N)(=O)=O)cc1N	DAX1 inh-1 7.3, hgDAF12 agonist 13
N#CCSc1nnc(-c2ccc3c(c2)OCO3)o1	none
COc1ccc(N2CCN(CCCNC(=O)CCc3cccc(F)c3)CC2)cc1	none (no result: DAX1 inh-1)
C[C@H](O)[C@@H]1CN2CCc3c([nH]c4c(-c5ccccc5)cccc34)[C@@H]2C[C@@H]1N(C)C(=S)NCCc1ccccc1	none (no result: DAX1 inh-1)
Cc1ccccc1NC(=O)Nc1ccc(C(F)(F)F)cc1	hgDAF12 agonist 11
O=S(=O)(c1ccc(Cl)nc1)N1CCN(Cc2ccc3c(c2)OCO3)CC1	hgDAF12 agonist 11.1
Cc1c(/C=C/C(=O)c2ccccc2O)cnn1C	DAX1 inh-1 4.5, hgDAF12 agonist 13
CCCCn1c(N)c(N(CC(C)C)C(=O)CSc2ccccc2C)c(=O)[nH]c1=O	none
CN1CCN(C(=O)c2cc(=O)c3cc(Cl)cc(Cl)c3o2)CC1	ssDAF-12 act 2.0
Cc1cccc(N2C(=O)C=CC2=O)c1	none
O=[N+]([O-])c1ccc(Cl)c(C[n+]2cccc3ccccc32)c1	ssDAF-12 act 1.5
O=c1cc(-c2ccc(O)cc2)oc2ccc3ccccc3c12	none
CC(=O)Nc1ccc(NC(=O)CCN2C(=O)c3ccccc3C2=O)cc1	none
Cc1cc(C)cc(C(=O)OCCN(C)C2CN(Cc3cn(Cc4ccccc4C(F)(F)F)nn3)S(=O)(=O)C2)c1 (stereo not given)	none (no result: DAX1 inh-1)
CN(C)S(=O)(=O)N1CCc2ccccc21	none
COc1ccc(S[C@]2(C(=O)N3CCOCC3)CC(=O)N(C(=O)c3ccccc3)[C@@H]2c2ccc(OC)cc2)cc1	none (no result: DAX1 inh-1)
COC(=O)[C@]12C[C@H](CC(=O)NCCCN3CCCC3=O)C(=O)N(Cc3cccc4ccccc34)C1=C[C@H](C(C)C)O[C@@H]2C1CC1	none (no result: DAX1 inh-1)
Cc1ccc(/C=N/Nc2nc(Cl)c(Cl)cc2Cl)s1	DAX1 inh-1 4.3, ssDAF-12 act 0.9
CCOc1ccccc1-n1nnnc1SCc1nc2ccccc2s1	ssDAF-12 act 3.6
Cc1sc(N/N=C/c2ccco2)nc1-c1ccccc1	ssDAF-12 act 1.4

From PubChem
